Screens: PubChem BioAssay, Center for Chemical Genomics, University of Michigan
TAR Tat displ: HIV-1 TAR-Tat binding disruption. z-score (concentration not given with the values). 100,000 compounds, 0.6% hits. AID 1259389. HIV-1 TAR RNA, Tat peptide displacement FRET; hits give high values; active = z-score of 3 or more in at least 2 runs
CDC25B CDK2 inh: human CDC25B-CDK2/CyclinA binding inhibition. P30305+P24941. HTRF CDC25B-CDK2/CyclinA binding, anti-His/anti-Flag; hits give high values. z-score (concentration not given with the values). 94,000 compounds, 0.72% hits. AID 1259370; in the data active = z-score above about 3.2
Starred values were filed as active, the others as inactive; / = not tested or not shown. Sampled rows, rich in hits. Any-hit rate of the full collection: about 0.93%.

SMILES	TAR Tat displ	CDC25B CDK2 inh
COc1ccccc1NC(=O)CC(NCc1cccnc1)C(=O)O (stereo unspecified)	/	-1.6
Cc1csc(NC(=O)CCc2nnc3ccc(N4CCC(C)CC4)nn23)n1	-0.53	/
Cc1ccccc1NC(=O)Nc1sc2nc3n(c(=O)c2c1C)CCC(C)CC3 (stereo unspecified)	0.07	12*
Cc1sc2ncnc(NCc3ccc4c(c3)OCO4)c2c1C	0.1	-2
Cc1ccc(-n2cc3c(=O)[nH]cnc3n2)cc1	3.7	0.28
Cn1c(SCC(=O)Nc2ccc3[nH]c(=O)[nH]c3c2)nnc1-c1cc2ccccc2o1	2.9	/
O=C1CC(c2ccc(-c3ccccc3)cc2)c2cc3c(cc2N1)OCCO3 (stereo unspecified)	1.2	0.36
O=c1cc(CSc2ccc(Cl)cc2)nc2sc(-c3ccco3)nn12	1.6	-2.2
CCCCC(CC)n1[nH]c(=O)cc1N (stereo unspecified)	-0.1	-1.3
COc1ccc(Nc2cc(N3CCN(C)CC3)c3noc4c3c2C(=O)c2ccccc2-4)cc1	0.88	7.5*
COc1ccc2c(c1)[C@@H]1C=CC[C@@H]1[C@H](c1ccc(C(=O)O)cc1)N2	14*	4.2
Cc1nonc1NC(=O)N1CCOCC1	1.3	-1.4
Cc1c(C(=O)O)sc2ncnc(N3CCN(c4ccccc4)CC3)c12	29*	/
c1csc(-c2nc(-c3cccs3)c(-c3cccs3)[nH]2)c1	-0.71	19*
Cc1ccc2scc(N3CCC(Cc4ccccc4)CC3)c(=O)c2c1	0.02	/
CN1C(=O)CSc2ccc(NC(=O)Nc3cccnc3)cc21	0.7	19*
Cc1cccc2c1N[C@H](c1ccc(C(=O)O)cc1)C1CC=CC21 (stereo partly specified)	2.9	6.8*
CCn1c2ccccc2c2cc(CN3CCN(Cc4ccc(SC)cc4)CC3)ccc21	/	11*
NC(N)=N/N=C\c1cc([N+](=O)[O-])cc(Cl)c1O	/	0.21
CCCc1nn2c(=O)cc(COc3cc(C)ccc3C)nc2s1	0.21	0
O=C1c2c(O)cccc2Cc2cccc(O)c21	25*	/
O=c1[nH]c2ccc(S(=O)(=O)N3CCN(c4cccc(Cl)c4)CC3)cc2[nH]c1=O	20*	16
O=C(c1ccc2c(c1)C(=O)c1ccccc1-2)c1ccccc1Br	/	-1.4
CSc1ccc(C2CC(=O)N3CN(c4ccccc4F)CSC3=C2C#N)cc1 (stereo unspecified)	2.3	0.14
CCOC(=O)N1CCN(C(=O)Cc2cn(C)c3ccccc23)CC1	0.67	-1.1
SMILES	TAR Tat displ	CDC25B CDK2 inh
CCCCN(C)C(=O)Cn1nnc2sc3c(c2c1=O)CCCC3	1.8	-1.7
CCOc1ccc(CN2CCN(Cc3ccc4c(c3)OCO4)CC2)cc1	1.1	8.4*
Oc1cccc(-c2nc(-c3cccs3)c(-c3cccs3)[nH]2)c1	-3.2	19*
O=C1c2ccccc2-c2onc3c(N4CCOCC4)cc(Nc4ccc5c(c4)OCCO5)c1c23	-6.2	1.7
Brc1ccc(Nc2nc3ccccc3n3cnnc23)cc1	0.47	-0.75
CCCCN1C(=O)C(O)(CC(=O)c2ccc(Cl)cc2)c2cc(Br)ccc21 (stereo unspecified)	/	-0.49
Cc1sc2ncn(CC(=O)N3CCOCC3)c(=O)c2c1S(=O)(=O)N1CCOCC1	2.3	-1.5
CC1CC(C)CN(c2cc(NCCO)c3c4c(onc24)-c2ccccc2C3=O)C1 (stereo unspecified)	1.2	-3.2
CCc1ccccc1NS(=O)(=O)c1cc(-c2csc(C)n2)ccc1C	1.7	/
COC(=O)c1ccc2c(c1)C1C=CCC1[C@@H](c1ccc(C(=O)O)cc1)N2 (stereo partly specified)	7.4*	-1.2
COc1ccc(-c2cc3nc(C)cc(NCc4cccnc4)n3n2)cc1OC	5.1*	-2.1
CC1=C(C(=O)OC2CCCCC2)C(c2ccc(OCc3ccccc3)cc2)NC(=O)N1 (stereo unspecified)	/	0.41
COC(=O)Cn1c2ccc(Cl)cc2c2nc3ccccc3nc21	0.17	19*
COc1cc2nc(Nc3ccc(C)c(C)c3)nc(N)c2cc1OC	1.3	9.3*
O=C(O)c1cc(O)ccc1O	3.2	/
CC1(C)CC(=O)C2=C(C1)Nc1nc(SCc3ccccc3)[nH]c(=O)c1C2c1ccccn1 (stereo unspecified)	/	0.36
O=C1c2ccccc2C(Nc2cccnc2)N1c1ccccn1 (stereo unspecified)	-0.14	9.9*
Cc1cc(C)c2c(=O)cc(C(=O)Nc3sc4c(c3C(=O)NCc3ccco3)CCC4)oc2c1	2	4*
O=C(Nc1ccc2c(c1)OCCO2)C1CCN(S(=O)(=O)c2ccc3[nH]c(=O)ccc3c2)CC1	1.2	/
CCN(CC)c1c(S(=O)(=O)c2ccccc2)cnc2ccc(C)cc12	-0.15	1.7
COc1cccc(-n2nnc(-c3nc(-c4ccc(F)cc4)no3)c2N)c1	-0.49	/
Cc1ccc2c(c1)C1C=CCC1C(C(=O)O)N2 (stereo unspecified)	5.2	-1.1
FC(F)(F)C(=C(NC(=S)n1cnc2ccccc21)C(F)(F)C(F)(F)F)C(F)(F)F	/	-3.2
Cc1c(C(=O)O)sc2ncnc(NCC3CCCO3)c12 (stereo unspecified)	2.1	/
COc1cc(NC(=O)CSc2nnc3c4c5c(sc4ncn23)CCCC5)cc(OC)c1	-1.2	-0.59
SMILES	TAR Tat displ	CDC25B CDK2 inh
Cc1nc(-c2ccccc2)sc1C(=O)Nc1sc2c(c1C#N)CCC2	17*	8.5
COc1ccc(-c2nnc(SCc3cc(=O)n4cc(C)sc4n3)n2C)cc1	0.45	/
Cc1nc(N)n(C)c(=O)c1C	/	0.15
Nc1ccc(C(=O)O)cc1	1.6	/
CC(C)CC(=O)N[C@H](C(=O)N[C@H](C(=O)N[C@@H](CC(C)C)[C@@H](O)CC(=O)N[C@@H](C)C(=O)N[C@@H](CC(C)C)[C@@H](O)CC(=O)O)C(C)C)C(C)C	19*	/
COc1ccc2ccccc2c1C1CC(=O)N2CN(c3ccc(F)cc3)CSC2=C1C#N (stereo unspecified)	0.3	2.6
COc1ccc(NS(=O)(=O)c2ccc(NS(=O)(=O)c3ccc(Cl)cc3)cc2)cc1	-0.37	0.47
O=[N+]([O-])c1cccnc1SCc1csc2ccc(Cl)cc12	/	0.01
COc1ccc(S(=O)(=O)c2c(C(=O)c3ccc(C)cc3)cnc3cc4c(cc23)OCCO4)cc1	0.27	6.7*
O=C(O)c1ccccc1S(=O)c1ccccc1CCO (stereo unspecified)	/	-2.2
O=S(=O)(Nc1ccc(Cl)c2cccnc12)c1ccccc1	/	-1.4
O=C1COc2cc(-c3c(N4CCCCC4)c(=O)c3=O)ccc2N1	1.4	/
Cn1c(=O)c2c(c3ccccc31)OC(=O)CC2c1ccco1 (stereo unspecified)	14*	-0.48
COc1ccccc1C1CC(=O)N2CN(Cc3ccccc3)CSC2=C1C#N (stereo unspecified)	0.76	5.3*
O=C(CSc1nc2ccccc2c(=O)[nH]1)N1CCc2ccccc21	14*	/
CSc1ccc(C2C(C#N)=C(N)Oc3c2ccc2ccccc32)cc1 (stereo unspecified)	-0.49	-0.13
O=C(CCc1nc2sc3c(c2c(=O)[nH]1)CCCCC3)N1CCN(c2ccc(F)cc2)CC1	-0.48	/
CN(C)CCNc1nc(Nc2cccc(Cl)c2)c2cnn(C)c2n1	0.94	/
CSc1ncccc1C(=O)NC1CCCc2ccccc21 (stereo unspecified)	0.68	/
COc1ccc2cc(C(=O)O)c(=O)[nH]c2c1	1.9	/
